Reference: the supplement of paper PMC4894684
Structures can show the parent of a compound that is named as a salt. ± gives the standard deviation of the averaged measurements.

Tested on: Toxoplasma gondii RH (in HFF)
Experiment: parasite growth relative to the screen mean (all compounds = 100%); higher = less inhibition of parasite growth
Details: 5 µM; 72 h; oxygen 21 %
Summary of the method: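 Values give growth relative to the screen mean. The screen mean (all compounds) is set at 100%, and two screens were averaged. Compounds at 5 µM final were placed on confluent human foreskin fibroblasts, which were infected within 2 h with RH β-Gal–GFP Toxoplasma (MOI 1:5) and kept 72 h at 21% O2 before a CPRG β-Gal readout against in-plate standard curves.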

SMILES	parasite growth [%]
CCN1CCCC1CNC(=O)c1cc(S(=O)(=O)CC)c(N)cc1OC (stereo not drawn) [Amisulpride]	115 ± 14
COC(=O)[C@H]1[C@H]2C[C@H]3c4[nH]c5ccccc5c4CCN3C[C@H]2CC[C@@H]1O [Rauwolscine hydrochloride]	167 ± 41
NCCc1c[nH]cn1 [Histamine dihydrochloride]	80.2 ± 36
CC(C)CC(NC(=O)OCC1c2ccccc2-c2ccccc21)C(=O)O (stereo not drawn)	59.8 ± 23
COC(=O)C1=C(C)NC(C)=C([N+](=O)[O-])[C@H]1c1ccccc1C(F)(F)F	153 ± 8.1
CCc1cc(-c2n[nH]c(C)c2-c2ccc3c(c2)OCCO3)c(O)cc1O	215 ± 12
CC(C)NCC(O)COc1ccc(COCCOC(C)C)cc1 (racemic) [(±)-Bisoprolol hemifumarate]	77.7 ± 0.94
Cc1ccccc1N=Nc1ccc(NC(=O)c2ccnn2C)c(C)c1	82.7 ± 23
CN(C(=O)c1c(O)c2ccccc2n(C)c1=O)c1ccccc1 [Linomide]	135 ± 4.5
O=C(O)CC/C=C\C[C@H]1CO[C@@H](c2ccccc2Cl)O[C@H]1c1ccccc1O	79.02 ± 0.65
CCC1(c2ccccc2)C(=O)NCNC1=O [Primidone]	113 ± 18
O=[N+]([O-])c1cccc2cn[nH]c12 [7-Nitroindazole]	124.7 ± 0.72
CC(C)NCC(O)c1ccc(NS(C)(=O)=O)cc1 (stereo not drawn) [Sotalol hydrochloride]	108 ± 6.9
c1ccc(C(NCc2cccnc2)(c2ccccc2)c2ccccc2)cc1	48.8 ± 13
COC(=O)C1=C(C)NC(C)=C([N+](=O)[O-])C1c1ccccc1C(F)(F)F (racemic)	167 ± 8.8
CCOc1ccccc1OC(c1ccccc1)C1CNCCO1 (stereo not drawn) [Reboxetine mesylate]	102 ± 5.2
COc1cc2c(cc1O)CC[C@@H]1[C@@H]2CC[C@]2(C)[C@@H](O)CC[C@@H]12 [2-Methoxyestradiol]	174 ± 46
CCCCN1CCC(CCC(=O)c2cc(Cl)c(N)cc2OC)CC1	67.2 ± 14
CC(C)NCC(O)COc1ccc(CCOCC2CC2)cc1 (stereo not drawn) [Betaxolol hydrochloride]	89.4 ± 13

SMILES	parasite growth [%]
Cl/C(=C\n1cncn1)c1ccc(Cl)cc1Cl [Loreclezole hydrochloride]	146 ± 12
COc1ccc(Cl)cc1NC(=O)Nc1cc(C)nc2ccccc12	52.7 ± 30
Nc1c2c(nc3ccccc13)CCCC2 [Tacrine hydrochloride]	130 ± 27
O=C(O)CN1C(=O)c2cccc3cccc(c23)C1=O [Alrestatin]	100 ± 26
Cn1cc(C(=O)OCC2CCN(CCNS(C)(=O)=O)CC2)c2ccccc21	123 ± 3.8
CCC(C)N(C)C(=O)c1cc2ccccc2c(-c2ccccc2Cl)n1 (stereo not drawn)	85.5 ± 33
N=C(CC(O)COc1ccccc1-c1ccccc1)N1CCCCC1 (stereo not drawn)	95.8 ± 34
C[C@@]1(O)[C@H](O)[C@@H](CO)O[C@H]1n1cnc2c(NC3CCCC3)nc(Cl)nc21	85.3 ± 39
Fc1ccc(-c2nc3n(c2-c2ccncc2)CCS3)cc1	< 0
C/C(=N\NC(=O)C1C(=O)NCC1c1ccccc1)c1cccc(Br)c1 (stereo not drawn)	147 ± 29
Cc1ccc(C(=O)Nc2ccc(S(=O)(=O)O)c3cc(S(=O)(=O)O)cc(S(=O)(=O)O)c23)cc1NC(=O)c1cccc(NC(=O)Nc2cccc(C(=O)Nc3cc(C(=O)Nc4ccc(S(=O)(=O)O)c5cc(S(=O)(=O)O)cc(S(=O)(=O)O)c45)ccc3C)c2)c1 [Suramin hexasodium salt]	90 ± 22
CNC(=O)c1cc2c(cn1)[nH]c1ccccc12	124 ± 19
CCS(=O)(=O)N(C)[C@H]1c2cc(C#N)ccc2OC(C)(C)[C@@H]1O (racemic) [Chromanol 293B]	142 ± 10
CN(C)C(=O)C(=O)c1cn(C)c2cc(Cl)c(C(=O)N3CCC(Cc4ccc(F)cc4)CC3)cc12	140 ± 28
C[C@@H](CN1CC(=O)NC(=O)C1)N1CC(=O)NC(=O)C1 [Dexrazoxane hydrochloride]	102 ± 13
C[C@@H]1CN(CCCn2c3ccccc3c3ccccc32)C[C@H](C)N1 [Rimcazole dihydrochloride]	31.8 ± 4.5
CC(C)(C)c1ccc(S(=O)(=O)/C=C/C#N)cc1	127 ± 30
Nc1ncn([C@H]2C[C@H](O)[C@@H](CO)O2)c(=O)n1 [Decitabine]	119 ± 9.9
CC(C)C[C@H](NC(=O)N1CCCCCC1)C(=O)N[C@H](Cc1cn(C)c2ccccc12)C(=O)N[C@H](Cc1ccccn1)C(=O)O	98.9 ± 45
